This note sets out measurements from the supplement of paper PMC10681739.

Test [1] concerns the target T1, ETS1 (UniProt P14921).
T1 sequence: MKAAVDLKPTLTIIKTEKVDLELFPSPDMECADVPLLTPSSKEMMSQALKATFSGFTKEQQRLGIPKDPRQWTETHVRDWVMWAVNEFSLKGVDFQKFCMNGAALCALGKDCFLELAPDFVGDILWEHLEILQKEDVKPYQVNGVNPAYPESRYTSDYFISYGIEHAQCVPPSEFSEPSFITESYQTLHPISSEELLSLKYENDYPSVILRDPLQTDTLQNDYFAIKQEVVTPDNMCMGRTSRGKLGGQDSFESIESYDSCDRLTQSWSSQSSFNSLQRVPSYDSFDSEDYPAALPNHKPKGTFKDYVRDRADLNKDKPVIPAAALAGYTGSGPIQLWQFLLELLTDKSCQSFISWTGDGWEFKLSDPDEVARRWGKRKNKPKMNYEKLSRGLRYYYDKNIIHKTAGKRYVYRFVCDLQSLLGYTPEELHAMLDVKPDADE
Briefly: ETS1 binding intensity (PBM fluorescence), ETS1 alone (arbitrary fluorescence units); higher = stronger binding. Particulars: ETS1 concentration 1 nM; RUNX1 concentration 0 nM.

Test [2] addresses T1, ETS1. Briefly: ETS1 binding intensity (PBM fluorescence) in presence of RUNX1, normalised to ETS1-only experiment (arbitrary fluorescence units); higher = stronger binding. Conditions: ETS1 concentration 1 nM; RUNX1 concentration 25 nM.

As for ACGTAGACAGGAAAGTAATGTGGTTCAGGACTGAGT, the ETS1 binding intensity with ETS1 [1] came to 746; with ETS1 [2] it was 766.

Turning to GCAAACGGAAGAGAGGAACGAAGGCCGCAGAGCTTG, the results for the ETS1 binding intensity in the test with ETS1 [1] and with ETS1 [2] were 486 and 481, respectively.

As for GCACAGGAAAAGCTGCTTTCCGCGTGGTAAATTCAA, the ETS1 binding intensity is 484 with ETS1 [1] and 446 with ETS1 [2].

For ACGCTGGAATCGCGGAAACCGCCGGTGCACGTTGGA, the ETS1 binding intensity with ETS1 [1] came out at 531; with ETS1 [2] it was 627.

Regarding ACCTTCCTTCCTGCCTCCCTTGTGGCTCCAGTCCAC, the ETS1 binding intensity turned out to be 552 with ETS1 [1] and 312 with ETS1 [2].

Take GGCCGGAAGCGCTCTCGTTGGCCCTGCGGCGCTGGA: the ETS1 binding intensity with ETS1 [1] was 2120; with ETS1 [2], 2800.

As for GTAGCCGGGTGTTCCGGAGCGCTGCGGGCAAAGCAG, the ETS1 binding intensity came to 387 in the test with ETS1 [1] and 539 with ETS1 [2].

Take TAAAGCGGAAGGGGCCGGCTCTGCGGCCTGGCCGCT: the results for the ETS1 binding intensity with ETS1 [1] and with ETS1 [2] were 553 and 770, respectively.

With GACCCATTTCCTGGCTCAGGAGCCCACAGCCCTGGG, the ETS1 binding intensity worked out at 464 in the test with ETS1 [1] and 404 with ETS1 [2].

GGAGGGCTTCCTGCCCACCACCACCCACAGCAGCTG: the results for the ETS1 binding intensity in the test with ETS1 [1] and with ETS1 [2] were 730 and 676, respectively.

On to CTGCACAAGGAAGCGCCTGTGTTGCTGTGGGCGGAG, for which the ETS1 binding intensity with ETS1 [1] amounted to 472; with ETS1 [2], 402.

Regarding CGCCCTCCGGAAGAGAGGGCGGACCGCGGCCGCGCA, the ETS1 binding intensity with ETS1 [1] worked out at 570; with ETS1 [2], 636.

Take GTGCCACTGAGAGGAAGGGGGCAACCACAGTGGGAG: the ETS1 binding intensity in the test with ETS1 [1] was 367; in the test with ETS1 [2] it was 590.

Take AGGGAAGCGGCGGCGGAAGCCCCGCAGGAGGCCGGC: the ETS1 binding intensity with ETS1 [1] was 806; with ETS1 [2] it was 932.

Turning to GGAGCGGCGGAAGGGAGCTTGCGGCGGGAGGCTGAA, the figures for the ETS1 binding intensity with ETS1 [1] and in the test with ETS1 [2] were 423 and 485, respectively.

GGGGGCAGGAAGCAGTGCAGCTCCTTAACCCACTTC: the ETS1 binding intensity with ETS1 [1] was found to be 842; in the test with ETS1 [2], 892.

In the case of ATTCTGCATCCTGTGCTCTTTCCATGAGACCACAAA, the figures for the ETS1 binding intensity with ETS1 [1] and with ETS1 [2] were 448 and 754, respectively.

Consider AGCCAGGAAATCCGCACCTACACAGCCCAACCACAG, for which the ETS1 binding intensity with ETS1 [1] is 582; with ETS1 [2], 435.

Turning to TTACACCCAAGGGATGTTGTTTGTGGGGGGCGGGGT, the ETS1 binding intensity with ETS1 [1] worked out at 445; with ETS1 [2] it was 490.

For AGGTGGGAGGAAGTTCCTACCCCGGCGCGGTGTGCA, the ETS1 binding intensity in the test with ETS1 [1] was found to be 625; with ETS1 [2], 620.

Consider TCGGAACGGAAGGGAGGCACGAAACCGCGAGTGGAG, for which the ETS1 binding intensity in the test with ETS1 [1] was 607; in the test with ETS1 [2], 1840.

For CCGCCCTCCACCGAGTTCCGGCCACAGAGCGGGCCC, the ETS1 binding intensity in the test with ETS1 [1] worked out at 536; in the test with ETS1 [2], 547.

On to GTAAAAGGAAGTAAAGGCTTGGCCGGGCGCGGTGGC, for which the ETS1 binding intensity is 569 with ETS1 [1] and 411 in the test with ETS1 [2].

As to GGTTGCCCCCTTCCTCTCTGTGGCACACACAGACCT, the results for the ETS1 binding intensity with ETS1 [1] and with ETS1 [2] were 474 and 345, respectively.

AGCGGTGTTTCAGGATGTGAGGGCCCGCAGGAGCCG: the ETS1 binding intensity in the test with ETS1 [1] turned out to be 666; in the test with ETS1 [2], 837.

Turning to CCAGCCTCCCCTTTCCTGTCTGTGGCAGGAGCGTGC, the results for the ETS1 binding intensity with ETS1 [1] and with ETS1 [2] were 505 and 512, respectively.

As to TGGCTGTTCAGCCTTCCGCTTGTGGCTCCACCCCCG, the results for the ETS1 binding intensity in the test with ETS1 [1] and in the test with ETS1 [2] were 594 and 493, respectively.

Regarding GAAGAAGTCAGGAAATGCTGCCGCAGCAGCCAGCCC, the values for the ETS1 binding intensity with ETS1 [1] and with ETS1 [2] were 878 and 1070, respectively.

In the case of CAACTCACATCCTCTGGCAACAACCACTAATCCACT, the ETS1 binding intensity in the test with ETS1 [1] is 460; in the test with ETS1 [2], 525.

With CTCTTCCAGGAAGCCTTCCCTGACCACTGCTTGCTC, the figures for the ETS1 binding intensity with ETS1 [1] and with ETS1 [2] were 396 and 505, respectively.

As to CACCTGCCTTGCTTCCTGCGGTGCAACCGGCGGGAG, the ETS1 binding intensity with ETS1 [1] was 499; with ETS1 [2] it was 585.

Regarding ATGTGCGTGTGCACAGGAAAACCACTGCCAGTATTT, the ETS1 binding intensity came to 756 with ETS1 [1] and 789 in the test with ETS1 [2].

With TGACTCACCTTCCTGTAGGTTGGTTTTCTGCATATC, the ETS1 binding intensity with ETS1 [1] was 472; with ETS1 [2], 308.

As for TGAGAAGGCAGGATAAGTGACCACATATTTATGCCA, the ETS1 binding intensity in the test with ETS1 [1] worked out at 435; with ETS1 [2], 874.

Consider CTCGGAGCGGAACTACTAGGGTGGTTTCTCCTGAGG, for which the ETS1 binding intensity with ETS1 [1] amounted to 464; with ETS1 [2], 336.

Turning to CCCCAGGTTGCTTCCGTTCTGGGAACCGCGTCCTCG, the ETS1 binding intensity in the test with ETS1 [1] was 1190; in the test with ETS1 [2], 984.

In the case of TCACCCTCTCACTTCCTGCGGGTCCCAGGCTCAGGC, the figures for the ETS1 binding intensity with ETS1 [1] and in the test with ETS1 [2] were 896 and 790, respectively.

ATTAAAGACTTCCGTGCAAGACCACAGCTGCCTGAC: the ETS1 binding intensity amounted to 555 with ETS1 [1] and 513 with ETS1 [2].

Take TGTGCTTTGTAGTGAGGATGTGGGTGCCTGCCTCAC: the ETS1 binding intensity in the test with ETS1 [1] came to 797; in the test with ETS1 [2], 1010.

GGTTTTGGTAGGAAGGAAAGTGGTTTTCATAGGAAG: the ETS1 binding intensity was 588 with ETS1 [1] and 598 with ETS1 [2].

Take GCAGCCAGGGTAGGAAGTGGTAAGACCTCCCTGTGA: the figures for the ETS1 binding intensity in the test with ETS1 [1] and with ETS1 [2] were 893 and 1230, respectively.

For CATCTACTGAGGAAGTGTAAGCCACAATAAGAAGCC, the ETS1 binding intensity with ETS1 [1] came out at 641; in the test with ETS1 [2] it was 869.

TAGGCCGGAAAGCACCACCGTCCTCCCGCAGGCCGC: the results for the ETS1 binding intensity in the test with ETS1 [1] and with ETS1 [2] were 455 and 386, respectively.

As for AGGAGTGAGGAAGTGAGGCTGGCCTTGTGGGTGTGG, the ETS1 binding intensity turned out to be 644 with ETS1 [1] and 748 with ETS1 [2].

For the sequence TGGTTAAGCAGTGCAGGATGTGGGCTGCACTGCTAA, the ETS1 binding intensity in the test with ETS1 [1] is 2590; with ETS1 [2], 3930.

For the sequence TTTTCCGACGGAAGCCTTACTGCCGCAAACGTCACT, the ETS1 binding intensity with ETS1 [1] is 556; with ETS1 [2], 503.

As for TGAATCATGACAGAGGAAGTGTGGTTCTGTGATTAC, the ETS1 binding intensity with ETS1 [1] was found to be 1760; with ETS1 [2] it was 2090.

Turning to TCTCTCTACGGAAGCTGGTAGGGCTGTGGGTGCTTC, the ETS1 binding intensity with ETS1 [1] came out at 729; with ETS1 [2] it was 810.

As to ACACCGCTCAGGAAGACAAAGCCACACCTCACACCA, the ETS1 binding intensity with ETS1 [1] is 443; with ETS1 [2] it was 358.
